Test results published in article PMC4102417.

What follows are compounds tested on murine 3T3 fibroblasts (assay: primary screen, percent viability or growth; higher = less effect of the substance).
Experimental: Similarly, for measuring the cytotoxicity concentration (CC50) for 3T3 fibroblast cells, cultures were incubated with drugs for 72 hours and developed using Alamar Blue (Alamar Biosciences Inc, Sacramento, CA) as previously described.
In the case of `CC(CC(O)C1OC1(C)C)C1CCC2(C)C3=CCC4C(C)(C)C(=O)CCC4(C)C3CCC12C` (stereo not shown), the “Mammalian (3T3) cell % growth at 10 uM” value is reported as 100%. With `O=c1[nH]c(=O)n([C@H]2C[C@H](O)[C@@H](CO)O2)cc1F` the “Mammalian (3T3) cell % growth at 10 uM” value was 86.2%. `O=C(/C=C/c1ccc(O)c(O)c1)OCCc1ccccc1` was tested, and the “Mammalian (3T3) cell % growth at 10 uM” value was 1.4%. For `CCC(=O)O[C@H]1CC[C@H]2[C@@H]3CCc4cc(O)ccc4[C@H]3CC[C@]12C`, the “Mammalian (3T3) cell % growth at 10 uM” value was 100%. `O=c1c(O)c(-c2ccc(O)c(O)c2)oc2c(O[C@@H]3O[C@H](CO)[C@@H](O)[C@H](O)[C@H]3O)c(O)cc(O)c12` was tested, and the “Mammalian (3T3) cell % growth at 10 uM” value was 100%. `Cc1ccc(C(=O)C(C)CN2CCCCC2)cc1` (stereo not shown) was tested, and the “Mammalian (3T3) cell % growth at 10 uM” value was 0.2%. With `CC(=O)Oc1cc2c(c(C)c1OC(C)=O)CC=C1C2(C)CCC2(C)C3CC(C)(C(=O)O)CCC3(C)CCC12C` (stereo not shown) the “Mammalian (3T3) cell % growth at 10 uM” value was 0.6%. With `C=C1CC[C@@H]2C(CC2(C)C)C(=O)CC[C@H]1O` (stereo partly shown) the “Mammalian (3T3) cell % growth at 10 uM” value was 2.6%. `COc1cc2c(cc1OC)C1C(=O)c3c(cc4c(c3O)C=CC(C)(C)O4)OC1CO2` (stereo not shown) was tested, and the “Mammalian (3T3) cell % growth at 10 uM” value was 34.3%. In the case of `C[C@H]1COC2=C1C(=O)C(=O)c1c2ccc2c1CCCC2(C)C`, the “Mammalian (3T3) cell % growth at 10 uM” value is reported as 87%. For `CC1=CC(=O)c2ccccc2C1=O`, the “Mammalian (3T3) cell % growth at 10 uM” value was 0.5%. In the case of `C=C1c2c(Cl)ccc(O)c2C(O)=C2C(=O)[C@]3(O)C(=O)/C(=C(/N)O)C(=O)[C@@H](N(C)C)[C@@H]3[C@@H](O)[C@H]12.O=C(O)c1cc(S(=O)(=O)O)ccc1O`, the “Mammalian (3T3) cell % growth at 10 uM” value is reported as 60.9%. For `N[C@@H](Cc1ccc(O)c(O)c1)C(=O)O`, the “Mammalian (3T3) cell % growth at 10 uM” value was 3.9%. `CC1=CC(=O)C2C(C)(C)CCCC2(C)C1(O)CCc1ccoc1` (stereo not shown) was tested, and the “Mammalian (3T3) cell % growth at 10 uM” value was 75.8%. With `CCC(=C(c1ccccc1)c1ccc(OCCN(C)C)cc1)c1ccccc1` the “Mammalian (3T3) cell % growth at 10 uM” value was 97%. With `c1ccc(-c2ccc(C(c3ccccc3)n3ccnc3)cc2)cc1` (stereo not shown) the “Mammalian (3T3) cell % growth at 10 uM” value was 93.6%. For `COC(=O)[C@H]1[C@H]2C[C@@H]3c4[nH]c5cc(OC)ccc5c4CCN3C[C@H]2C[C@@H](OC(=O)c2cc(OC)c(OC)c(OC)c2)[C@@H]1OC`, the “Mammalian (3T3) cell % growth at 10 uM” value was 100%. With `COc1ccc2cc3[n+](cc2c1OC)CCc1cc2c(cc1-3)OCO2` the “Mammalian (3T3) cell % growth at 10 uM” value was 75.8%. For `CC(C)=CCc1c2c(c3occ(-c4ccc(O)c(O)c4)c(=O)c3c1O)C=CC(C)(C)O2`, the “Mammalian (3T3) cell % growth at 10 uM” value was 4.1%. For `CC1(C)C(=O)C=CC2(C)C1CC(O)C1(C)C2CCC2(C)C(c3ccoc3)OC(=O)C3OC321` (stereo not shown), the “Mammalian (3T3) cell % growth at 10 uM” value was 76%. `COc1cc2c(cc1OC)C1C(=O)c3ccc4c(c3OC1CO2)CC(C(C)C)O4` (stereo not shown) was tested, and the “Mammalian (3T3) cell % growth at 10 uM” value was 19.3%. For `NCCc1ccc(O)c(O)c1`, the “Mammalian (3T3) cell % growth at 10 uM” value was 2.4%. `COc1c(O)cc2oc3cc(O)c(CC=C(C)C)c(O)c3c(=O)c2c1CC=C(C)C` was tested, and the “Mammalian (3T3) cell % growth at 10 uM” value was 5.5%. With `O=C(Nc1ccc([N+](=O)[O-])cc1Cl)c1cc(Cl)ccc1O` the “Mammalian (3T3) cell % growth at 10 uM” value was 10.5%. With `COC(=O)CCC(C)C1CCC2C3C(O)CC4CC(O)CCC4(C)C3CC(O)C12C` (stereo not shown) the “Mammalian (3T3) cell % growth at 10 uM” value was 81%. In the case of `COc1cc(OC)c2c(=O)c(OC)c(-c3ccc(OC)c(OC)c3)oc2c1`, the “Mammalian (3T3) cell % growth at 10 uM” value is reported as 43.3%. In the case of `CC(C)CCC[C@@H](C)[C@H]1CC[C@H]2[C@@H]3C(=O)C=C4C[C@@H](O)CC[C@]4(C)[C@H]3CC[C@]12C`, the “Mammalian (3T3) cell % growth at 10 uM” value is reported as 68.5%. `OCCN1CCN(CCCN2c3ccccc3Sc3ccc(Cl)cc32)CC1` was tested, and the “Mammalian (3T3) cell % growth at 10 uM” value was 66.6%. In the case of `C=C(C)[C@@H]1CC[C@]2(CO)CC[C@]3(C)[C@H](CC[C@@H]4[C@@]5(C)CC[C@H](O)C(C)(C)[C@@H]5CC[C@]43C)[C@@H]12`, the “Mammalian (3T3) cell % growth at 10 uM” value is reported as 100%. For `NCCCCNCCCN`, the “Mammalian (3T3) cell % growth at 10 uM” value was 41%. For `CN1CCN(CCCN2c3ccccc3Sc3ccc(C(F)(F)F)cc32)CC1`, the “Mammalian (3T3) cell % growth at 10 uM” value was 94.7%. In the case of `COC(=O)CC[C@@H](C)[C@H]1CC[C@H]2[C@@H]3CC[C@@H]4C[C@H](O)CC[C@]4(C)[C@H]3C[C@H](O)[C@]12C`, the “Mammalian (3T3) cell % growth at 10 uM” value is reported as 100%. With `O=c1c(-c2cc(O)c(O)c(O)c2)coc2cc(O)c(O)c(O)c12` the “Mammalian (3T3) cell % growth at 10 uM” value was 73.7%. With `CNC1CCC(c2ccc(Cl)c(Cl)c2)c2ccccc21.Cl` (stereo not shown) the “Mammalian (3T3) cell % growth at 10 uM” value was 100%. In the case of `COc1cc(-c2cc(=O)c3c(O)c(OC)c(OC)c(OC)c3o2)cc(OC)c1OC`, the “Mammalian (3T3) cell % growth at 10 uM” value is reported as 4%. In the case of `COc1cc(O)c(C(=O)/C=C/c2ccc(OC)c(O)c2)c(OC)c1`, the “Mammalian (3T3) cell % growth at 10 uM” value is reported as 6%. For `CN(C)CCCN1c2ccccc2Sc2ccccc21.Cl`, the “Mammalian (3T3) cell % growth at 10 uM” value was 98.7%. `COC(=O)CC1C(C)(C)C(OC(C)=O)C2C(OC(C)=O)C34OC2(O)C1(C)C3CCC1(C)C4=CC(=O)OC1c1ccoc1` (stereo not shown) was tested, and the “Mammalian (3T3) cell % growth at 10 uM” value was 89.7%. In the case of `CN1CCCC1CCOC(C)(c1ccccc1)c1ccc(Cl)cc1` (stereo not shown), the “Mammalian (3T3) cell % growth at 10 uM” value is reported as 93.2%. In the case of `CCOc1ccc(Cc2nccc3cc(OCC)c(OCC)cc23)cc1OCC`, the “Mammalian (3T3) cell % growth at 10 uM” value is reported as 95.1%.
